# “And” between values parts separate entries of the source, which are not always exact repeats. Equal values may be shown once. Inconclusive results are not listed. Some compounds were tested as several samples or in several runs, with calls that do not always agree. The source made the active and inactive calls. Unless noted, the call rests on the fitted dose curve.
# Experiments:
# [1] = qHTS drug screen for cell cycle checkpoint inhibitors in PARPi-resistant BRCA-mutant ovarian cancer cell lines. (AID 1963452); details: PEO1/OlaR viability, CellTiter-Glo luminescence, 96 h; for Z-AUC: stronger effect = lower value
# How it was run: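 PEO1, PEO4 and PEO1/OlaR ovarian cancer cells, 600 per well, exposed 96 h at 37C to a dilution series. Viability read by CellTiter-Glo luminescence, normalized to DMSO and empty wells; activity summarized as Z-AUC.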
# [2] = test system: 3D7; experiment: qHTS profiling for inhibitors of Plasmodium falciparum proliferation (AID 504749; active means well fitted inhibition curve with a large enough effect; further: nearly all actives have a fitted effect of over 60% in size); details: P. falciparum in erythrocytes, SYBR Green DNA, 72 h; series mostly up to 28.7 µM
# How it was run: (§1)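 Three-day growth assay of blood-stage parasites in erythrocytes (0.3% parasitemia, 2.5% hematocrit) at 37 C, 5% CO2, quantified by SYBR Green DNA staining after overnight detergent lysis.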
# [3] = test system: 7G8; experiment: as above; details: P. falciparum in erythrocytes, SYBR Green DNA, 72 h; series mostly up to 28.7 µM
# How it was run: as §1
# [4] = test system: AA1029; experiment: as above; details: P. falciparum in erythrocytes, SYBR Green DNA, 72 h; series mostly up to 28.7 µM
# How it was run: as §1
# [5] = test system: AS120; experiment: as above; details: P. falciparum in erythrocytes, SYBR Green DNA, 72 h; series mostly up to 28.7 µM
# How it was run: as §1
# [6] = test system: ATS189; experiment: as above; details: P. falciparum in erythrocytes, SYBR Green DNA, 72 h; series mostly up to 28.7 µM
# How it was run: as §1
# [7] = test system: ATS95; experiment: as above; details: P. falciparum in erythrocytes, SYBR Green DNA, 72 h; series mostly up to 28.7 µM
# How it was run: as §1
# [8] = test system: C2A; experiment: as above; details: P. falciparum in erythrocytes, SYBR Green DNA, 72 h; series mostly up to 28.7 µM
# How it was run: as §1
# [9] = measured here: PEO1 parental Z-AUC
# Potency means the concentration at half of the fitted maximal effect.
smiles,measurement,setting,value
C[C@H]1[C@@H](OC(=O)CCC(=O)O)O[C@@H]2O[C@@]3(C)CC[C@@H]4[C@H](C)CC[C@@H]1[C@@]24OO3,Z-AUC,[1],-0.162 (inactive)
same,Z-AUC,[1]; [9],-0.815
same,Z-AUC,[1]; measured here: PEO4 Z-AUC,-0.572
FC(F)(F)c1ccc(Nc2nc3ccc(Oc4ccnc(-c5ncc(C(F)(F)F)[nH]5)c4)cc3[nH]2)cc1,Z-AUC,[1],-0.52 (inactive)
same,Z-AUC,[1]; [9],-0.706
same,Z-AUC,[1]; measured here: PEO4 Z-AUC,-1.16
O=C(Nc1nnc(-c2ccco2)o1)c1cc(-c2ccccc2)nc2ccccc12,Z-AUC,[1],1.38 (inactive)
same,Z-AUC,[1]; [9],0.606
same,Z-AUC,[1]; measured here: PEO4 Z-AUC,0.601
O=C(CCCCCCC(=O)Nc1cccnc1)NO,Z-AUC,[1],0.519 (inactive)
same,Z-AUC,[1]; [9],0.211
same,Z-AUC,[1]; measured here: PEO4 Z-AUC,0.136
N#CNC(=NCCCCCCOc1ccc(Cl)cc1)Nc1ccncc1,Potency,[1],34.7 nM (active)
same,Z-AUC,[1]; [9],-3.38
same,Z-AUC,[1]; measured here: PEO4 Z-AUC,-3.13
CC(C)Oc1ccc(C(=O)N[C@H](CNC(=O)CN(C)C)Cc2ccc(-c3cn4cccc([C@H](C)O)c4n3)cc2)cc1Cl,Z-AUC,[1],-1.44 (inactive)
same,Z-AUC,[1]; [9],-0.733
same,Z-AUC,[1]; measured here: PEO4 Z-AUC,-1.18
N#Cc1cc(NC(=O)Nc2nnc(-c3ccncc3)s2)ccc1-c1cn[nH]c1,Z-AUC,[1],-0.0161 (inactive)
same,Z-AUC,[1]; [9],0.0346
same,Z-AUC,[1]; measured here: PEO4 Z-AUC,0.15
COc1cc(C(C)C)c(Oc2cnc(NC(CO)CO)nc2N)cc1I,Z-AUC,[1],0.743 (inactive)
same,Z-AUC,[1]; [9],1.44
same,Z-AUC,[1]; measured here: PEO4 Z-AUC,1.02
CCCCCCCCc1ccc(CCC(N)(CO)CO)cc1,Z-AUC,[1],-0.00924 (inactive)
same,Z-AUC,[1]; [9],-0.111
same,Z-AUC,[1]; measured here: PEO4 Z-AUC,0.091
COc1cc(CCc2cc(NC(=O)c3ccc(N4C[C@@H](C)N[C@@H](C)C4)cc3)n[nH]2)cc(OC)c1,Z-AUC,[1],-1.36 (inactive)
same,Z-AUC,[1]; [9],-0.945
same,Z-AUC,[1]; measured here: PEO4 Z-AUC,-0.842
Cc1ccc2nc(NCCN)c3ncc(C)n3c2c1,Z-AUC,[1],0.876 (inactive)
same,Z-AUC,[1]; [9],0.537
same,Z-AUC,[1]; measured here: PEO4 Z-AUC,1.09
COc1cccc2c1C(=O)c1c(O)c3c(c(O)c1C2=O)C[C@@](O)(C(=O)CO)C[C@@H]3O[C@H]1C[C@H](N)[C@@H](O)[C@H](C)O1,Potency,[1],219 nM (active)
same,Z-AUC,[1]; [9],-2.06
same,Z-AUC,[1]; measured here: PEO4 Z-AUC,-1.69
CCOC(=O)C1=C(C)NC(=S)NC1c1cccc(O)c1 (centres undefined),Z-AUC,[1],1.34 (inactive)
same,Z-AUC,[1]; [9],0.343
same,Z-AUC,[1]; measured here: PEO4 Z-AUC,0.61
Nc1nc(N)c2nc(-c3cccc(O)c3)c(-c3cccc(O)c3)nc2n1,Z-AUC,[1],0.00904 (inactive)
same,Z-AUC,[1]; [9],1.16
same,Z-AUC,[1]; measured here: PEO4 Z-AUC,0.781
C=Cc1c(C)c2cc3nc(cc4[nH]c(cc5nc(cc1[nH]2)C(C)=C5CCC(=O)O)c(CCC(=O)OC)c4C)[C@@]1(C)C3=CC=C(C(=O)OC)[C@H]1C(=O)OC,Z-AUC,[1],0.838 (inactive)
same,Z-AUC,[1]; [9],1.25
same,Z-AUC,[1]; measured here: PEO4 Z-AUC,1.36
CC(C)NC[C@@H](C(=O)N1CCN(c2ncnc3c2[C@H](C)C[C@H]3O)CC1)c1ccc(Cl)cc1,Z-AUC,[1],1.25 (inactive)
same,Z-AUC,[1]; [9],1.5
same,Z-AUC,[1]; measured here: PEO4 Z-AUC,1.13
COc1cc2ncnc(Nc3cccc(Br)c3)c2cc1OC,Z-AUC,[1],0.281 (inactive)
same,Z-AUC,[1]; [9],0.586
same,Z-AUC,[1]; measured here: PEO4 Z-AUC,0.428
COc1ccc(Nc2nccc(NCCO)n2)cc1,Z-AUC,[1],1.22 (inactive)
same,Z-AUC,[1]; [9],0.748
same,Z-AUC,[1]; measured here: PEO4 Z-AUC,0.763
O=[N+]([O-])c1cn2c(n1)OC[C@@H](OCc1ccc(OC(F)(F)F)cc1)C2,Z-AUC,[1],0.733 (inactive)
same,Z-AUC,[1]; [9],0.61
same,Z-AUC,[1]; measured here: PEO4 Z-AUC,0.849
CN(C)CCN1C(=O)c2cccc3cc(N)cc(c23)C1=O,Z-AUC,[1],-0.488 (inactive)
same,Z-AUC,[1]; [9],-0.749
same,Z-AUC,[1]; measured here: PEO4 Z-AUC,-0.88
Oc1cc2c(cc1O)C1c3ccc(O)c(O)c3OCC1(O)C2 (centres undefined),Z-AUC,[1],1.52 (inactive)
same,Z-AUC,[1]; [9],1.33
same,Z-AUC,[1]; measured here: PEO4 Z-AUC,1.39
c1ccc2c(Oc3nc(Nc4ccc(N5CCOCC5)cc4)c4ncn(C5CCCCC5)c4n3)cccc2c1,Z-AUC,[1],1.71 (inactive)
same,Z-AUC,[1]; [9],1.4
same,Z-AUC,[1]; measured here: PEO4 Z-AUC,1.58
c1coc(CNc2ncnc3nc[nH]c23)c1,Z-AUC,[1],0.877 (inactive)
same,Z-AUC,[1]; [9],0.956
same,Z-AUC,[1]; measured here: PEO4 Z-AUC,1.1
CC1=C(C(=O)Nc2cc3cn[nH]c3cc2F)C(c2ccc(Cl)cc2F)N=C(c2ccnc(Cl)c2)N1 (centres undefined),Z-AUC,[1],0.0424 (inactive)
same,Z-AUC,[1]; [9],0.693
same,Z-AUC,[1]; measured here: PEO4 Z-AUC,0.963
COc1cc2c(cc1OC)[C@@H]1C(=O)c3ccc4c(c3O[C@@H]1CO2)C=CC(C)(C)O4,Z-AUC,[1],-0.868 (inactive)
same,Z-AUC,[1]; [9],-1.79
same,Z-AUC,[1]; measured here: PEO4 Z-AUC,-1.41
CN(CC(=O)N(Cc1ccc(C2CCCCC2)cc1)c1ccc(C(=O)O)c(O)c1)S(=O)(=O)c1c(F)c(F)c(F)c(F)c1F,Z-AUC,[1],0.87 (inactive)
same,Z-AUC,[1]; [9],0.115
same,Z-AUC,[1]; measured here: PEO4 Z-AUC,0.274
CC(C)c1cnn2c(NCc3ccccc3)cc(NCCCCCCN)nc12,Z-AUC,[1],1.27 (inactive)
same,Z-AUC,[1]; [9],1.33
same,Z-AUC,[1]; measured here: PEO4 Z-AUC,1.15
Cc1noc(-c2ccc(CSCCC(=O)O)cc2)c1NC(=O)OC(C)c1ccccc1Cl (centres undefined),Z-AUC,[1],-0.506 (inactive)
same,Z-AUC,[1]; [9],-0.869
same,Z-AUC,[1]; measured here: PEO4 Z-AUC,-0.91
COc1cccc2c1C(=O)c1c(O)c3c(c(O)c1C2=O)C[C@@](O)(C(=O)CO)C[C@@H]3O[C@H]1C[C@H](N)[C@H](OC2CCCCO2)[C@H](C)O1 (some centres undefined),Potency,[1],245 nM (active)
same,Z-AUC,[1],0.402 (inactive)
same,Z-AUC,[1]; [9],-0.769 and -1.75
same,Z-AUC,[1]; measured here: PEO4 Z-AUC,0.0749 and -1.06
same,Potency,[2],2240 nM (active)
same,Potency,[3],794 nM (active)
same,Potency,[4],3550 nM (active)
same,Potency,[5],2510 nM (active)
same,Potency,[6],11200 nM (active)
same,Potency,[7],3980 nM (active)
same,Potency,[8],8910 nM (active)
NC1=N[C@H]2[C@H](CS[C@H]2CCCCC(=O)O)N1,Z-AUC,[1],-0.195 (inactive)
same,Z-AUC,[1]; [9],0.0828
same,Z-AUC,[1]; measured here: PEO4 Z-AUC,0.00068
COc1cc(C)c(Sc2cnc(NC(=O)c3ccc(CNC(C)C(C)(C)C)cc3)s2)cc1C(=O)N1CCN(C(C)=O)CC1 (centres undefined),Z-AUC,[1],-0.0176 (inactive)
same,Z-AUC,[1]; [9],-0.233
same,Z-AUC,[1]; measured here: PEO4 Z-AUC,-0.809
Cc1cc(C(=O)NOCCO)c(Nc2ccc(I)cc2F)n(C)c1=O,Z-AUC,[1],-0.774 (inactive)
same,Z-AUC,[1]; [9],-1.14
same,Z-AUC,[1]; measured here: PEO4 Z-AUC,-0.82
